The values below come from ChEMBL document CHEMBL1961873, “Compounds: GSK PKIS; Assays: Nanosyn kinase panel” (2012).

Assay [1] deals with T1, Inhibitor of nuclear factor kappa-B kinase subunit epsilon (Homo sapiens) (UniProt Q14164).
T1 sequence (whole entry): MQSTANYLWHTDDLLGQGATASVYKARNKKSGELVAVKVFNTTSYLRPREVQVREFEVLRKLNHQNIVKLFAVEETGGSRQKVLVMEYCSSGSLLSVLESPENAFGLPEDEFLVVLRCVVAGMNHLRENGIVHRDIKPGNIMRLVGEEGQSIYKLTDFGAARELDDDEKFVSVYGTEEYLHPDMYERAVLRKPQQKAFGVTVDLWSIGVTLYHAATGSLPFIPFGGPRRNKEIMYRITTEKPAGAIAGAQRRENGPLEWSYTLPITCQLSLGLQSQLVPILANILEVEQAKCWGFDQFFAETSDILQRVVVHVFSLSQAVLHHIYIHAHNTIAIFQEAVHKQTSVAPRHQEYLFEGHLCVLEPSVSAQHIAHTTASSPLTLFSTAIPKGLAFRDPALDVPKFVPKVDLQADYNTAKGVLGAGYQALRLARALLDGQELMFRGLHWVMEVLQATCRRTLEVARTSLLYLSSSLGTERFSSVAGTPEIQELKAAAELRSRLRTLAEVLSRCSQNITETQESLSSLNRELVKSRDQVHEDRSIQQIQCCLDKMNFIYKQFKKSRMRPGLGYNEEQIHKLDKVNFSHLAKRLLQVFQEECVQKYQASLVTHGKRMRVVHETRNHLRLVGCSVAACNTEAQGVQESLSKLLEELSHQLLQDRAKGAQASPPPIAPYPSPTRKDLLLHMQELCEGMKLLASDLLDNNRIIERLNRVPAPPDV
As to conditions: at 1 µM.

Assay [2] deals with T2, Serine/threonine-protein kinase Nek1 (Homo sapiens) (UniProt Q96PY6).
T2 sequence (whole entry): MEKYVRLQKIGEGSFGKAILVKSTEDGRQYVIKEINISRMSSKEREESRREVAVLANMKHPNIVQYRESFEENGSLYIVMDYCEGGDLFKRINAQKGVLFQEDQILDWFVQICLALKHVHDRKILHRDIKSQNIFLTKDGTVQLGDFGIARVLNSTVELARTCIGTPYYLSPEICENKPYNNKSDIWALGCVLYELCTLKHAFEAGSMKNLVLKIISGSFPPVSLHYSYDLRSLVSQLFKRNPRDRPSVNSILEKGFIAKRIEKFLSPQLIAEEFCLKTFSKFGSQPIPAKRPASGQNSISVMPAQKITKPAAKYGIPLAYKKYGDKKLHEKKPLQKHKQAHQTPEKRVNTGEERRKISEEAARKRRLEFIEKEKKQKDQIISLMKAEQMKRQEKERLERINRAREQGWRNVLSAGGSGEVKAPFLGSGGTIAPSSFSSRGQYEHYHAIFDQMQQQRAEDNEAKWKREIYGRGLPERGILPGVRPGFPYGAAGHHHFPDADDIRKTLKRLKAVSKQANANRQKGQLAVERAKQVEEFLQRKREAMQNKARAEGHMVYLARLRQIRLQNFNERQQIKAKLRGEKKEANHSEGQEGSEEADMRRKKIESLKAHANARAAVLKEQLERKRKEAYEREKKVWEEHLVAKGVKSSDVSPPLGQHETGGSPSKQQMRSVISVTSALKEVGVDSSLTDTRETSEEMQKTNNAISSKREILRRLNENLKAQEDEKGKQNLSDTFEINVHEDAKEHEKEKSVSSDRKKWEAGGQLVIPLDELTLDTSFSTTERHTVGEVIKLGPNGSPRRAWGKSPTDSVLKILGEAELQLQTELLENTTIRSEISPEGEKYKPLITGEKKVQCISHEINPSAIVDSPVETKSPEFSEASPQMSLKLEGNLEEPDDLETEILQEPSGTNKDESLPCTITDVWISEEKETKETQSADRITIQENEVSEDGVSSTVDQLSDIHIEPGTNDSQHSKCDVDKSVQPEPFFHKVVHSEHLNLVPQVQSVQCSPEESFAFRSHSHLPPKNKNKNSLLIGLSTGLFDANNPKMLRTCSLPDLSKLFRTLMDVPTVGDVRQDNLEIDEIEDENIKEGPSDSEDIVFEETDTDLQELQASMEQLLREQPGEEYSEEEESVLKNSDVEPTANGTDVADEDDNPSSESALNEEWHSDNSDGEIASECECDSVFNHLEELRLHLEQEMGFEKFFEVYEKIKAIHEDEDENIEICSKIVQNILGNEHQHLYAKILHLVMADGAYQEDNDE
As to conditions: at 0.1 µM.

Assay [3] addresses T2, Serine/threonine-protein kinase Nek1 (Homo sapiens). As to conditions: at 1 µM.
In assay [4] the target is T3, Serine/threonine-protein kinase Nek2 (Homo sapiens) (UniProt P51955).
T3 sequence (whole entry): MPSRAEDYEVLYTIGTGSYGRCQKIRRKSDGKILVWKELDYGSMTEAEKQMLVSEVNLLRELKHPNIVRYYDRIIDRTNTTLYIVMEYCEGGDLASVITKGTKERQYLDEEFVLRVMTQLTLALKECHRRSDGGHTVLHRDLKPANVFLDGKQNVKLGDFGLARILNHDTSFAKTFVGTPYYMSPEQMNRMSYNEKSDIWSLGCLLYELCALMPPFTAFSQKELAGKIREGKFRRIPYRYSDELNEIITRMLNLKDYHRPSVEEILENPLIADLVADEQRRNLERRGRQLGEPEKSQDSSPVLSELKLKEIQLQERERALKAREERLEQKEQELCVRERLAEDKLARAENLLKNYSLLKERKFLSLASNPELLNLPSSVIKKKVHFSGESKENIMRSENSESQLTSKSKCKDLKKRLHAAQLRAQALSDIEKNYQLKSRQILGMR
As to conditions: at 0.1 µM.

Assay [5] has as its target T3, Serine/threonine-protein kinase Nek2 (Homo sapiens). As to conditions: at 1 µM.
The target of assay [6] is Serine/threonine-protein kinase Nek6 (Homo sapiens) (UniProt Q9HC98). As to conditions: at 0.1 µM.
The target is the same in assay [7]. As to conditions: at 1 µM.
Assay [8] addresses Serine/threonine-protein kinase Nek7 (Homo sapiens) (UniProt Q8TDX7). As to conditions: at 0.1 µM.
The target is the same in assay [9]. As to conditions: at 1 µM.
The target of assay [10] is T4, Serine/threonine-protein kinase Nek9 (Homo sapiens) (UniProt Q8TD19).
T4 sequence (whole entry): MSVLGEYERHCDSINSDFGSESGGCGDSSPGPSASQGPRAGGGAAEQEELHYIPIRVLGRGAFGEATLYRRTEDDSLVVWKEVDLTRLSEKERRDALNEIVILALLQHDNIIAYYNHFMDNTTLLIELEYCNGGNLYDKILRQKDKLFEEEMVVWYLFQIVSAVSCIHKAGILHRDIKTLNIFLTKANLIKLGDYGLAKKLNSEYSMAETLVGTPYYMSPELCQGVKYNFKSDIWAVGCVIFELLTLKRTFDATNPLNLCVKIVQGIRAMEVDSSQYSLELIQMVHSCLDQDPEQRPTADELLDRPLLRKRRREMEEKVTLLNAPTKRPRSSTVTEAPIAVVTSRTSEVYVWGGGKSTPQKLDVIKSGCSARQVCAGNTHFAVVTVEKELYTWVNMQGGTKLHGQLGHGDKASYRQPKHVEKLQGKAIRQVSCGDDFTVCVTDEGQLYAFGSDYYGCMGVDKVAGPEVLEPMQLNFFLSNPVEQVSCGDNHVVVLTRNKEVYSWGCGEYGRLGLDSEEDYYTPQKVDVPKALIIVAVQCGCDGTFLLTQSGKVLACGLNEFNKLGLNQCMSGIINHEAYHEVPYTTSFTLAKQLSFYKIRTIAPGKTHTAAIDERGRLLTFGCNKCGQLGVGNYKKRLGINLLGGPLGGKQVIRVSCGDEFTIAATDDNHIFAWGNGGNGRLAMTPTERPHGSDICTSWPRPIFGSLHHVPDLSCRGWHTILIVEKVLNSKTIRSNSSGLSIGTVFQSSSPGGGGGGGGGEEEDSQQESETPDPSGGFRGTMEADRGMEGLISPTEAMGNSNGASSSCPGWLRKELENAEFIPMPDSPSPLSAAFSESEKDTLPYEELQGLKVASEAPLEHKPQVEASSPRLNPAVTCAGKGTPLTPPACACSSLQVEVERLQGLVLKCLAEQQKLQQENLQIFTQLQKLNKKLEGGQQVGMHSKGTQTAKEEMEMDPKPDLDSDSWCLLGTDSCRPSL
As to conditions: at 0.1 µM.

The target in assay [11] is T4, Serine/threonine-protein kinase Nek9 (Homo sapiens). As to conditions: at 1 µM.
Assay [12] has as its target Serine/threonine-protein kinase PLK1 (Homo sapiens) (UniProt P53350). As to conditions: at 0.1 µM.
Assay [13] has the same target. As to conditions: at 1 µM.
Assay [14] concerns the target T5, Dual specificity protein kinase TTK (Homo sapiens) (UniProt P33981).
T5 sequence (whole entry): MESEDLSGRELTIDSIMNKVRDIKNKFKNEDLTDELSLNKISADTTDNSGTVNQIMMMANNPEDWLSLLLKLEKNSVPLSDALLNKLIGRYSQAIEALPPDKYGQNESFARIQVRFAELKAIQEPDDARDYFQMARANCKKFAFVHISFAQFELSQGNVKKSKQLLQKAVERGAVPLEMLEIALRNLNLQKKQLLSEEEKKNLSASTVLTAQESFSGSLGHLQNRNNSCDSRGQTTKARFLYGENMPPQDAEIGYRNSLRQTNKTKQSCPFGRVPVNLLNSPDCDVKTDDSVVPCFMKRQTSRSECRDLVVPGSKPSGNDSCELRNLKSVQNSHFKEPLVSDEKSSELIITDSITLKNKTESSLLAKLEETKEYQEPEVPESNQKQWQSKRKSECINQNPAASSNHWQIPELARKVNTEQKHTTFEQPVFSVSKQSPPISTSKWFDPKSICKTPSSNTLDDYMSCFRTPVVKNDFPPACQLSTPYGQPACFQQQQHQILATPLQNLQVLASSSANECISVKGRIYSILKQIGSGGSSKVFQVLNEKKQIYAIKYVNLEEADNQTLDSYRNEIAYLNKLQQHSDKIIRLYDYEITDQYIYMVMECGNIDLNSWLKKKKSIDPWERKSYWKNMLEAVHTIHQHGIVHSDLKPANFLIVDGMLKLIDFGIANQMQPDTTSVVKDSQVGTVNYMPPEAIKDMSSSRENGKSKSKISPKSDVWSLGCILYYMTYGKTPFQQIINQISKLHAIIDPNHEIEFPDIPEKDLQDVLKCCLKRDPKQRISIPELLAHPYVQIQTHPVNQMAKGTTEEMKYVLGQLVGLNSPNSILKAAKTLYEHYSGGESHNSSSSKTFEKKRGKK
As to conditions: at 0.1 µM.

For assay [15], the system named is T6, Receptor-type tyrosine-protein kinase FLT3 (Homo sapiens), P36888 [D835Y].
T6 sequence (whole entry): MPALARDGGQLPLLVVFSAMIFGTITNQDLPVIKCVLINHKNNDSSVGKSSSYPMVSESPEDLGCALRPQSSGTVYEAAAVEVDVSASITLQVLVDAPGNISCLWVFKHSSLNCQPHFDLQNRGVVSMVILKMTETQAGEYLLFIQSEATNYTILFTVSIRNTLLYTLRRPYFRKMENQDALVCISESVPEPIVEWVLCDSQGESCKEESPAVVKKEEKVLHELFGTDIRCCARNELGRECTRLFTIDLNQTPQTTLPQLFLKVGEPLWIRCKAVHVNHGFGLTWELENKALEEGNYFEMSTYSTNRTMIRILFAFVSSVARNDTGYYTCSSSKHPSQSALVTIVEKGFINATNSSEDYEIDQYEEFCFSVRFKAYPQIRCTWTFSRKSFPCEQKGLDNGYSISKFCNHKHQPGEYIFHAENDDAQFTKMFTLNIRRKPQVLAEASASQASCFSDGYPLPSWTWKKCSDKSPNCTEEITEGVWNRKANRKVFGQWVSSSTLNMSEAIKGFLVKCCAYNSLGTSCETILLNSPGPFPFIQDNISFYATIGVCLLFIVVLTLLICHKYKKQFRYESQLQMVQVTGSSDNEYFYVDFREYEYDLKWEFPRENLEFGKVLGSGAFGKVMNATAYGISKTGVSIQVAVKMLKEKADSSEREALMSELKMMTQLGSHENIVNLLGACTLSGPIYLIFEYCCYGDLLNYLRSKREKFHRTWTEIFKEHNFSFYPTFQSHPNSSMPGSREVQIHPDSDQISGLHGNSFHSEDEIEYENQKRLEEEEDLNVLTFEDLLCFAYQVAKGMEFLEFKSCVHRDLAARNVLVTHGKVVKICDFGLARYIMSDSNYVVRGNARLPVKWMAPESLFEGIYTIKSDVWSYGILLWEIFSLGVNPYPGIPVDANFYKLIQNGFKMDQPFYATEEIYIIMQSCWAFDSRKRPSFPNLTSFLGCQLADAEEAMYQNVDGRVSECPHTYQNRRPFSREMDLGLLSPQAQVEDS
As to conditions: at 1 µM.

Assay [16] concerns the target Vascular endothelial growth factor receptor 3 (Homo sapiens) (UniProt P35916). As to conditions: at 0.1 µM.
Assay [17] shares this target. As to conditions: at 1 µM.
For assay [18], the target named is Macrophage colony-stimulating factor 1 receptor (Homo sapiens) (UniProt P07333). As to conditions: at 0.1 µM.
Assay [19] has the same target. As to conditions: at 1 µM.
The target in assay [20] is Tyrosine-protein kinase Fyn (Homo sapiens) (UniProt P06241). As to conditions: at 0.1 µM.

The structures appear in SMILES notation.

Serine/threonine-protein kinase Nek6 (Homo sapiens), sequence (Q9HC98 whole entry): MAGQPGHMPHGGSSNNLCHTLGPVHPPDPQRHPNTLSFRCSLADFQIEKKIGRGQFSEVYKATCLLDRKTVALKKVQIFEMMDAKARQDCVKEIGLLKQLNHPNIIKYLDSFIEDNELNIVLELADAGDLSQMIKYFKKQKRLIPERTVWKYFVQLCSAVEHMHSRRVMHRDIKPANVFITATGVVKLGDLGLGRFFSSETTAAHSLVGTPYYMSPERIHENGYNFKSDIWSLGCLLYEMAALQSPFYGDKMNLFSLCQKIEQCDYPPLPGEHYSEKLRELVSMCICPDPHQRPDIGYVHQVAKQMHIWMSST
Vascular endothelial growth factor receptor 3 (Homo sapiens), sequence (P35916 whole entry): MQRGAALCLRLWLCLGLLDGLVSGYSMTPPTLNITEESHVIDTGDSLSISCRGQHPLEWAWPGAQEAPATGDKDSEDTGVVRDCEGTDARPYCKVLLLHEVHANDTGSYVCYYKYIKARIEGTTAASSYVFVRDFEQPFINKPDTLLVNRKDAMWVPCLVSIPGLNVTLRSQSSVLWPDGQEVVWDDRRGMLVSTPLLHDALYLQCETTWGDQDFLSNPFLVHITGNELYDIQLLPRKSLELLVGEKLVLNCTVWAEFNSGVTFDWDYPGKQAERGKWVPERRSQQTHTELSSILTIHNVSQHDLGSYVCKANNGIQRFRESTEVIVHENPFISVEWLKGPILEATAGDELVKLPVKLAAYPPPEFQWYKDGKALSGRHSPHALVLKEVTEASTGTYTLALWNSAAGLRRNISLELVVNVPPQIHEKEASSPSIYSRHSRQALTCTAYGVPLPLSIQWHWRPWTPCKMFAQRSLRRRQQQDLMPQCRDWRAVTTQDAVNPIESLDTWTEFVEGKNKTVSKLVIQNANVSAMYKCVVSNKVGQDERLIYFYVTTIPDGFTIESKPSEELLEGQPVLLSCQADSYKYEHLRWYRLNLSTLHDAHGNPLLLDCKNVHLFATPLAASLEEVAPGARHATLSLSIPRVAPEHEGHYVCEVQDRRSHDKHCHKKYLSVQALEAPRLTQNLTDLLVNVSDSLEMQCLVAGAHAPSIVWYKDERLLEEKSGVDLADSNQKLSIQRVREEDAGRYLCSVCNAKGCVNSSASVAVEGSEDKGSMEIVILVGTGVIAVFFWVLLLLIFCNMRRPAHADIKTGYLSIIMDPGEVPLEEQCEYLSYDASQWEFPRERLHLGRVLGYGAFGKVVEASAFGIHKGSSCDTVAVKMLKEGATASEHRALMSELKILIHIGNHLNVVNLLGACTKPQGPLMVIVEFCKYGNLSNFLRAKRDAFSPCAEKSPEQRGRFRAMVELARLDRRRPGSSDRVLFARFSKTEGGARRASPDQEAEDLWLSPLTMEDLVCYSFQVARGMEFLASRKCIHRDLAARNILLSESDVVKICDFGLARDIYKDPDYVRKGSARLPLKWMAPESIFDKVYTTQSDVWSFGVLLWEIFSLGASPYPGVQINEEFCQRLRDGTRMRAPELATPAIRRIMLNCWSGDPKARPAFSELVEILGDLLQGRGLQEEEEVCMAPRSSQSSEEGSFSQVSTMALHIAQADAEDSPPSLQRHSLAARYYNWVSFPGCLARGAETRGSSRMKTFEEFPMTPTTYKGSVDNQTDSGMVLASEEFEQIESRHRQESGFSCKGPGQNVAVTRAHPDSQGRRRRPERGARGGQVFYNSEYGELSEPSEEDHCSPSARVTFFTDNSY
Serine/threonine-protein kinase PLK1 (Homo sapiens), sequence (P53350 whole entry): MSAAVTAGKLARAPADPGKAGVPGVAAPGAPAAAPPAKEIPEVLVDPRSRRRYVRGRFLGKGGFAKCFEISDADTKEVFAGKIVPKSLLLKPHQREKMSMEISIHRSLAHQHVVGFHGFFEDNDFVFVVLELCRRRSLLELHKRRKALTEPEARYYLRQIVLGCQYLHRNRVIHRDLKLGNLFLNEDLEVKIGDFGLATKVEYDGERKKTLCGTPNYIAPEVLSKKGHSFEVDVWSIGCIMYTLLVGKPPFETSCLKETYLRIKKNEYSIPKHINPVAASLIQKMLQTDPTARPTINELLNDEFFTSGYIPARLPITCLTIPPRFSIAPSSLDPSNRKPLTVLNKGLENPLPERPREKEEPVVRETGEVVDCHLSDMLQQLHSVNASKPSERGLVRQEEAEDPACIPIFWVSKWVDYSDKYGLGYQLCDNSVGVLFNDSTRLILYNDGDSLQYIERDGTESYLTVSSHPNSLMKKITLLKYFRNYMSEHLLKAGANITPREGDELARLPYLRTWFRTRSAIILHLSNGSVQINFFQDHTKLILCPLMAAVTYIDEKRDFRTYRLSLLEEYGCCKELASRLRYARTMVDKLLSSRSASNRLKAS
Macrophage colony-stimulating factor 1 receptor (Homo sapiens), sequence (P07333 whole entry): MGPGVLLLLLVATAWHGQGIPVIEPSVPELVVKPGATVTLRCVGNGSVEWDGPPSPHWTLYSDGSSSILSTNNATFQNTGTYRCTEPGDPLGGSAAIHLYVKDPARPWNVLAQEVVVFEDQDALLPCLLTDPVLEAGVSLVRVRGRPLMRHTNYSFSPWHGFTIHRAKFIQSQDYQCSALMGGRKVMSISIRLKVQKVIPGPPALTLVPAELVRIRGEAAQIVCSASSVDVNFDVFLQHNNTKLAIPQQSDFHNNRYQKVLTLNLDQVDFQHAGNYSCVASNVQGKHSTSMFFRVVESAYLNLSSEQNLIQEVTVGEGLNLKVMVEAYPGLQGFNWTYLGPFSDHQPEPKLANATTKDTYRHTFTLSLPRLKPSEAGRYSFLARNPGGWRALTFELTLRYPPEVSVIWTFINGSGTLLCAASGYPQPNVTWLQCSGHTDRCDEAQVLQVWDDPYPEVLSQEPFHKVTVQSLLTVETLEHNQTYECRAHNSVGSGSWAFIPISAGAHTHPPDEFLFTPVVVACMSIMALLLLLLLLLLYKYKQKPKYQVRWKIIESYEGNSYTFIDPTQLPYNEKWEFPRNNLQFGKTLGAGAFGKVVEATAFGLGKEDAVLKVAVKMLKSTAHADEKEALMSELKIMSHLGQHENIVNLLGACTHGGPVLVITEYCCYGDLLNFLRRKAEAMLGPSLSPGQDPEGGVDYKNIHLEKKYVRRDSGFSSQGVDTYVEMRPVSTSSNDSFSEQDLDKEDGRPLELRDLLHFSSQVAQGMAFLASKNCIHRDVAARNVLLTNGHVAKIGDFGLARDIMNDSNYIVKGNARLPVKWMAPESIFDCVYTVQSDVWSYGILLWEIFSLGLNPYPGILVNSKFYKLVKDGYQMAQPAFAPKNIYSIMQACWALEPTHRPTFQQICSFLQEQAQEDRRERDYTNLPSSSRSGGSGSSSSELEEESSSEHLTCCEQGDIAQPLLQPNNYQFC
Serine/threonine-protein kinase Nek7 (Homo sapiens), sequence (Q8TDX7 whole entry, looked up): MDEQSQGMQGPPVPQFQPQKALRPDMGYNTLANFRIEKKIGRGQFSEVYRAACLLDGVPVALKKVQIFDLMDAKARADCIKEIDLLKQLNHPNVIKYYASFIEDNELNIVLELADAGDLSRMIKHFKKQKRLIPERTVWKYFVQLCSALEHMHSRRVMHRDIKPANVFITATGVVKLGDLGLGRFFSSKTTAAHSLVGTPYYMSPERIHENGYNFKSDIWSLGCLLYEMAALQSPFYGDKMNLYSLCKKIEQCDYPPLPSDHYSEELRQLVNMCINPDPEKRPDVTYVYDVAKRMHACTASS
Tyrosine-protein kinase Fyn (Homo sapiens), sequence (P06241 2-537 limits assumed): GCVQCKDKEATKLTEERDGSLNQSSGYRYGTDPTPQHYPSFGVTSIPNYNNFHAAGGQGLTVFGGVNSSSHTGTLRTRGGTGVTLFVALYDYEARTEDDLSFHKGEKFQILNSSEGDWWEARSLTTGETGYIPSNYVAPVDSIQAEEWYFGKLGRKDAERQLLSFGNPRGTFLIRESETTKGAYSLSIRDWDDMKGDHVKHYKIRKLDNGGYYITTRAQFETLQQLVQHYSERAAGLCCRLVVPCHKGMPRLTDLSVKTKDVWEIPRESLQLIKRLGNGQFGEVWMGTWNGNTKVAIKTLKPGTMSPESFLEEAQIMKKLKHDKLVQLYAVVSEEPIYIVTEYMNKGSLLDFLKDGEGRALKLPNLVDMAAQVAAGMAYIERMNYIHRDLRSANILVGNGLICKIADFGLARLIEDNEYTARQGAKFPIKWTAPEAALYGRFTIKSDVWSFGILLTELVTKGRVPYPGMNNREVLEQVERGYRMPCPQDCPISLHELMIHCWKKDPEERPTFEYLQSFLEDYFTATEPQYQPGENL

In general, inhibition refers to the relative decrease from the control value, in per cent. In the case of `CC(C)c1ccc(-c2cc(-c3c[nH]nc3-c3ccccn3)ccn2)cc1`, the inhibition in [1] was determined as 1.35%; in assay [2], 0.4%; in assay [3], 0.95%; in assay [4] it was 1.77%; in [5], 1.63%; in [6] it was 1.08%. Also, the inhibition was -0.92% in assay [7]; 2.44% in assay [8]; 0.94% in [9]; 3.68% in assay [10]; 2.93% in assay [11]; 0.48% in assay [12]. Moreover, the inhibition in assay [13] was found to be 0.41%; in assay [14] it was 2.65%; in assay [15] it was 1.71%; in [16], 1.37%; in [17], 5.15%; in assay [18], 0.03%. In addition, the inhibition in assay [19] was 3.63%; in assay [20], 1.14%.

On to `CC1=C(C(=O)Nc2ccc3[nH]nc(C)c3c2)C(c2ccc(C(F)(F)F)cc2)CC(=O)N1` (stereo not given), for which the inhibition was 2.46% in [1]; 1.56% in assay [2]; 2.57% in assay [3]; 3.16% in assay [4]; 3.29% in [5]; 1.24% in assay [6]. Besides, the inhibition in assay [7] was -1.35%; in assay [8], 3.34%; in assay [9] it was 2.74%; in assay [10], 1.92%; in [11] it was -5.55%; in assay [12], 3.32%. Also, the inhibition in assay [13] was found to be 0.85%; in assay [14], 4.14%; in assay [15], 5.4%; in assay [16] it was 5.85%; in assay [17] it was 2.72%; in [18], 1.56%. The inhibition in [19] is 2.04%; in [20] it was 2.88%.
